Results as given in ChEMBL document CHEMBL2218924, “A broad activity screen in support of a chemogenomic map for kinase signalling research and drug discovery” (Biochem J, 2013).

The compounds below were run against RAC-alpha serine/threonine-protein kinase (Homo sapiens) (UniProt P31749). Conditions: at 1 µM.
Sequence of RAC-alpha serine/threonine-protein kinase (Homo sapiens) (P31749 whole entry): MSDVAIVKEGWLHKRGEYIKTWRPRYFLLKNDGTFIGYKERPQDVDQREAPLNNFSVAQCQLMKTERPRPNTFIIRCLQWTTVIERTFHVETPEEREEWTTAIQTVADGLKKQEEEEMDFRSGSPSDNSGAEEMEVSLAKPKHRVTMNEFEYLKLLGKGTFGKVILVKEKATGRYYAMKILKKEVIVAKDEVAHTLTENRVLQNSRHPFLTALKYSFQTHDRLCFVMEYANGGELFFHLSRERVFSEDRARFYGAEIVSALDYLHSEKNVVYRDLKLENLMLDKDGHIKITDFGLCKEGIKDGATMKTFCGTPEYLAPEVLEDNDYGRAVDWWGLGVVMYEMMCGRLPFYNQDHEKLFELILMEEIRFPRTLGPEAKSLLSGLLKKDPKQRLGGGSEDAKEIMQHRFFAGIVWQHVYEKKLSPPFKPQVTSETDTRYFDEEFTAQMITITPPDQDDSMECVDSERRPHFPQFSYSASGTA

**Q.** With `COc1cc2ncnc(Nc3ccc(NC(=O)c4ccccc4)cc3)c2cc1OC` as the compound, how does the residual activity read?
**A.** 105%

**Q.** For `NC(=O)Nc1sc(-c2ccc(F)cc2)cc1C(N)=O`, which residual activity is on record?
**A.** 114%

**Q.** How did the residual activity turn out when `NC(=O)c1ccc2[nH]c(-c3ccc(Oc4ccc(Cl)cc4)cc3)nc2c1` was run?
**A.** 109%

**Q.** With `Cc1ccc(S(=O)(=O)/C=C/C#N)cc1` as the compound, how does the residual activity read?
**A.** 107%

**Q.** Which residual activity does the source give for `Cc1nc(-c2ccccc2)c(-c2ccncc2)o1` here?
**A.** 110%

**Q.** How did the residual activity turn out when `Cn1c2ccccc2c2c3c(c4c5ccccc5n(CCC#N)c4c21)CNC3=O` was run?
**A.** 106%

**Q.** `Cn1cnc2cc3c(Nc4cccc(Br)c4)ncnc3cc21` was tested. Which residual activity did it give?
**A.** 95%

**Q.** Which residual activity does the source give for `COc1cc2nccc(Oc3ccc(NC(=O)Nc4cc(C)on4)c(Cl)c3)c2cc1OC` here?
**A.** 97%

**Q.** `Cc1nc2cc3nc(-c4cccs4)cnc3cc2n1C` was tested. Which residual activity did it give?
**A.** 100%

**Q.** `N#C/C(=C\c1ccc(O)c(O)c1)C(=O)NCc1ccccc1` was tested. Which residual activity did it give?
**A.** 103%

**Q.** How did the residual activity turn out when `O=C1Nc2ccccc2/C1=C1/Nc2ccccc2/C1=N\OCCC(O)CO` (centres undefined) was run?
**A.** 113%

**Q.** `O=C(O)c1ccc2c3c1cccc3c(=O)n1c3ccccc3nc21` was tested. Which residual activity did it give?
**A.** 111%

**Q.** Which residual activity does the source give for `O=C1c2ccccc2-[n+]2ccc3c([nH]c4ccccc43)c21` here?
**A.** 108%

**Q.** How did the residual activity turn out when `O=C1Nc2cc(Br)ccc2/C1=C1/Nc2ccccc2/C1=N\O` was run?
**A.** 114%

**Q.** For `COc1cc2c(cc1OC)-c1n[nH]c(Nc3cccc(F)c3)c1C2`, which residual activity is on record?
**A.** 107%

**Q.** Which residual activity does the source give for `c1ccc2c(-c3ccncc3)c[nH]c2c1` here?
**A.** 103%

**Q.** For `O=[N+]([O-])c1ccc(-c2nc(-c3ccc(F)cc3)c(-c3ccncc3)[nH]2)cc1`, which residual activity is on record?
**A.** 112%

**Q.** `CC(C)n1cnc2c(NCc3ccccc3)nc(NCCCO)nc21` was tested. Which residual activity did it give?
**A.** 107%

**Q.** Which residual activity does the source give for `O=Nc1c(-c2c(O)[nH]c3ccccc23)[nH]c2ccccc12` here?
**A.** 107%

**Q.** Which residual activity does the source give for `CO[C@H]1C[C@@H]2CC[C@@H](C)[C@@](O)(O2)C(=O)C(=O)N2CCCC[C@H]2C(=O)O[C@H]([C@H](C)C[C@@H]2CC[C@@H](O)[C@H](OC)C2)CC(=O)[C@H](C)/C=C(\C)[C@@H](O)[C@@H](OC)C(=O)[C@H](C)C[C@H](C)/C=C/C=C/C=C/1C` here?
**A.** 105%

**Q.** With `CC(C)(C)c1nc2c3ccc(F)cc3c3c(=O)[nH]ccc3c2[nH]1` as the compound, how does the residual activity read?
**A.** 98%

**Q.** With `CCCCc1c(-c2ccc(OC)cc2)[nH]c2nccnc12` as the compound, how does the residual activity read?
**A.** 118%

**Q.** `COc1cc2ncnc(N3CCN(C(=O)Nc4ccc(Oc5ccccc5)cc4)CC3)c2cc1OC` was tested. Which residual activity did it give?
**A.** 106%

**Q.** `Nc1ncnc2c1cnn2-c1ccccc1` was tested. Which residual activity did it give?
**A.** 96%

**Q.** For `COc1cc2ncnc(Nc3ccc(Oc4ccccc4)cc3)c2cc1OC`, which residual activity is on record?
**A.** 108%

**Q.** For `O=C1NC(=O)C(c2cn(CCCn3ccnc3)c3ccccc23)=C1Nc1ccccc1`, which residual activity is on record?
**A.** 104%

**Q.** With `O=c1c2ccccc2[nH]c(=S)n1CCN1CCC(=C(c2ccc(F)cc2)c2ccc(F)cc2)CC1` as the compound, how does the residual activity read?
**A.** 112%

**Q.** For `C[C@@H](N)[C@H]1CC[C@H](C(=O)Nc2ccncc2)CC1`, which residual activity is on record?
**A.** 88%

**Q.** `CCOc1cc2ncnc(Nc3cccc(Br)c3)c2cc1OCC` was tested. Which residual activity did it give?
**A.** 101%

**Q.** With `O=C(c1ccccc1)c1ccc(N2CCOCC2)cc1O` as the compound, how does the residual activity read?
**A.** 96%

**Q.** With `Oc1ccc(-c2nc(-c3ccc(F)cc3)c(-c3ccncc3)[nH]2)cc1` as the compound, how does the residual activity read?
**A.** 113%

**Q.** With `COc1ccc(S(=O)(=O)N(CCO)c2ccccc2CN(C)C/C=C/c2ccc(Cl)cc2)cc1` as the compound, how does the residual activity read?
**A.** 116%

**Q.** Which residual activity does the source give for `Cc1ccc(NC2=CC(=O)c3sc(C)nc3C2=O)cc1` here?
**A.** 111%

**Q.** With `O=c1cc(-c2cccc3c2Sc2ccccc2S3)oc(N2CCOCC2)c1` as the compound, how does the residual activity read?
**A.** 99%
